The nature of experiment [1]: Tanguay_ZF_120hpf_EYE_legacy: (Legacy) Oregon State University Tanguay Lab 120 Hour Post-fertilization zebrafish Assay for Eye Malformation (AID 2283636).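 Also: binary presence or absence of eye malformation scored by brightfield in 120 hpf larvae.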 The method, boiled down: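 Dechorionated Tropical 5D zebrafish embryos, one per well from 6 hpf, static exposure to 120 hpf at 28C, 0.64% DMSO. Eye malformation scored present/absent by brightfield; dead embryos not scored.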

Experiment [2] can be described thus: Tanguay_ZF_120hpf_SNOU_legacy: (Legacy) Oregon State University Tanguay Lab 120 Hour Post-fertilization zebrafish Assay for Snout Malformation (AID 2283637). The method, boiled down:
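Dechorionated tropical 5D wild-type zebrafish embryos exposed statically from 6 to 120 hpf at 28C, one per well, in 0.64% DMSO. Snout malformation scored as present/absent by brightfield at 120 hpf; dead embryos not scored.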

Experiment [3] can be described thus: Tanguay_ZF_120hpf_JAW_legacy: (Legacy) Oregon State University Tanguay Lab 120 Hour Post-fertilization zebrafish Assay for Jaw Malformation (AID 2283638). In outline: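 Binary jaw-malformation calls at 120 hpf by brightfield imaging; DMSO (0.64% v/v) = baseline. Embryos: 5D wild-type, pronase-dechorionated, one per well from 6 hpf, static exposure, 28C, sealed, dark.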

The nature of experiment [4]: Tanguay_ZF_120hpf_OTIC_legacy: (Legacy) Oregon State University Tanguay Lab 120 Hour Post-fertilization zebrafish Assay for Otic Vesicle Malformation (AID 2283639). The method, boiled down: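 Tropical 5D wild-type zebrafish embryos were exposed statically in sealed, foil-covered plates at 28C until 120 hpf, with 0.64% (vol/vol) DMSO final. Otic vesicle malformation was scored present/absent by brightfield microscopy, with DMSO as baseline.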

Experiment [5] in a line: Tanguay_ZF_120hpf_BRAI_legacy: (Legacy) Oregon State University Tanguay Lab 120 Hour Post-fertilization zebrafish Assay for Brain Malformation (AID 2283641). In outline:
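Read-out: binary brain morphology call at 120 hpf (brightfield), fitted in gain-of-signal direction vs DMSO. Wild-type Tropical 5D embryos, static exposure, 28C, 0.64% DMSO final; 5uM trimethyltin chloride as positive control.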

Experiment [6] in a line: Tanguay_ZF_120hpf_SOMI_legacy: (Legacy) Oregon State University Tanguay Lab 120 Hour Post-fertilization zebrafish Assay for Somite Malformation (AID 2283647). In outline:
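Binary brightfield scoring of somite defects at 120 hpf in 5D wild-type larvae; one dechorionated embryo per well, static exposure from 6 hpf, 28C, sealed and dark. Final DMSO 0.64%; trimethyltin chloride 5uM positive control.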

The nature of experiment [7]: Tanguay_ZF_120hpf_PFIN_legacy: (Legacy) Oregon State University Tanguay Lab 120 Hour Post-fertilization zebrafish Assay for Pectoral Fin Malformation (AID 2283648).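 Also: each larva judged yes or no for fin defect by brightfield with dead larvae skipped.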 The method, boiled down:
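Dechorionated Tropical 5D wild-type zebrafish embryos, one per well, statically exposed from 6 to 120 hpf at 28C with 0.64% DMSO final. Pectoral fin malformation scored present/absent by brightfield at 120 hpf; not scored in dead embryos.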

A short description of experiment [8]: Tanguay_ZF_120hpf_CFIN_legacy: (Legacy) Oregon State University Tanguay Lab 120 Hour Post-fertilization zebrafish Assay for Caudal Fin Malformation (AID 2283649). The method, boiled down:
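Dechorionated 5D wild-type zebrafish, static exposure 6–120 hpf, 28C, sealed and dark, 0.64% v/v DMSO final. Binary fin-malformation call at 120 hpf, brightfield; gain of signal vs DMSO baseline.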

Experiment [9] in a line: Tanguay_ZF_120hpf_PIG_legacy: (Legacy) Oregon State University Tanguay Lab 120 Hour Post-fertilization zebrafish Assay for Pigmentation Malformation (AID 2283650). In outline: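 Dechorionated Tropical 5D wild-type embryos, one per well from 6 hpf, statically exposed at 28C in the dark until 120 hpf, 0.64% DMSO final. Pigmentation scored present/absent by brightfield microscopy; dead embryos not scored; fitted versus DMSO.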

Experiment [10] can be described thus: Tanguay_ZF_120hpf_CIRC_legacy: (Legacy) Oregon State University Tanguay Lab 120 Hour Post-fertilization zebrafish Assay for Circulatory Malformation (AID 2283651). In outline:
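Tropical 5D wild-type embryos, dechorionated with pronase at 4 hpf, were placed singly in wells at 6 hpf and exposed statically at 28C to 120 hpf (0.64% DMSO final). Circulatory malformation was scored present/absent by brightfield microscopy.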

Experiment [11] in a line: Tanguay_ZF_120hpf_SWIM_legacy: (Legacy) Oregon State University Tanguay Lab 120 Hour Post-fertilization zebrafish Assay for Swim Bladder Malformation (AID 2283654).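 Also: swim bladder malformation in each larva scored yes or no under brightfield.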 In outline:
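Dechorionated wild-type Tropical 5D zebrafish embryos, one per well from 6 hpf, were statically exposed at 28C until 120 hpf in 0.64% DMSO. Swim bladder malformation scored as present/absent by brightfield microscopy; not scored in dead larvae.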

Experiment [12] in a line: Tanguay_ZF_120hpf_NC_legacy: (Legacy) Oregon State University Tanguay Lab 120 Hour Post-fertilization zebrafish Assay for Notochord and Tail Malformation (AID 2283656). The method, boiled down: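 Dechorionated 5D zebrafish, 1/well from 6 hpf; static exposure to 120 hpf, 28C, sealed, dark; final DMSO 0.64% v/v. NC scored binary (present/absent); dead embryos not scored. Fit vs DMSO baseline, gain direction.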

A short description of experiment [13]: CCTE_Simmons_CellTiterGLO_HEK293T: Viability Assessment in CCTE's Assays for Thyroperoxidase (TPO) Inhibition, Simmons Lab (AID 2283665).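 As to AC50: cells exposed to compound for 24 h before readout; actives reduce ATP signal below DMSO vehicle meaning cytotoxicity.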 The method, boiled down:
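HEK293T cells in DMEM with 1% FBS were dosed with 8 concentrations (5 nM–87.5 uM final, 0.5% DMSO) for 24 hr at 37C; ATP content was read by CellTiter-Glo luminescence, loss-of-signal versus DMSO, three biological replicates.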
A general note: In ATP-based viability assays light output follows the ATP content of the culture.

The nature of experiment [14]: Tanguay_ZF_120hpf_AXIS_legacy: (Legacy) Oregon State University Tanguay Lab 120 Hour Post-fertilization zebrafish Assay for Body Axis Malformation (AID 2283635).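 As to AC50: potency for an increased fraction of larvae scored with body axis malformation.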 In outline:
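Embryos: 5D wild-type, pronase-dechorionated 4 hpf; static exposure 6–120 hpf, 28C, sealed, dark, 1 embryo/well, 0.64% DMSO. 120 hpf axis malformation scored present/absent; dead embryos excluded. Analysed as gain of signal vs DMSO.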

Experiment [15] in a line: Tanguay_ZF_120hpf_PE_legacy: (Legacy) Oregon State University Tanguay Lab 120 Hour Post-fertilization zebrafish Assay for Pericardial Edema (AID 2283640). In outline: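 Static waterborne exposure, 5D wild-type embryos, 28C, to 120 hpf; final DMSO 0.64% (vol/vol). Binary PE call at 120 hpf by brightfield; fitted upward vs DMSO baseline. 5uM trimethyltin chloride as positive control.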

Experiment [16] can be described thus: Tanguay_ZF_120hpf_TRUN_legacy: (Legacy) Oregon State University Tanguay Lab 120 Hour Post-fertilization zebrafish Assay for Truncated Body (AID 2283655). In outline:
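Whole-embryo zebrafish screen: dechorionated 5D embryos, static exposure 6–120 hpf, 28C, sealed foil-covered plates, 0.64% DMSO. Binary truncation call; gain of signal versus DMSO baseline.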

Read-out in experiment [17]: solute carrier (SLC22A6), SLC22A6 (gene 9356)
The experiment in a line: LTEA_HepaRG_SLC22A6: Life Technologies and Expression Analysis (LTEA) Assay for solute carrier (SLC22A6) using HepaRG (AID 2283653; active = hit-call score of the fitted dose curve at least 0.9, where 1 is the maximum; inactive = score below 0.9). The note with it: mRNA level, 48 h; actives raise or lower the signal. In outline:
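HepaRG, human liver line; 48 h chemical exposure; 8-pt half-log series from 100 uM in 0.5% DMSO, duplicate wells. Readout: TaqMan qRT-PCR of SLC22A6 mRNA, housekeeping-normalised; bidirectional curve fit vs DMSO baseline.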

Read-out in experiment [18]: solute carrier (SLC10A1), SLC10A1 (gene 6554)
Kind of experiment: LTEA_HepaRG_SLC10A1: Life Technologies and Expression Analysis (LTEA) Assay for solute carrier (SLC10A1) using HepaRG (AID 2283657; active = hit-call score of the fitted dose curve at least 0.9, where 1 is the maximum; inactive = score below 0.9). The settings on record: mRNA level, 48 h; actives raise or lower the signal. The method, boiled down:
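HepaRG cells (single lot) exposed 48 h in serum-free induction medium, 8-point half-log series from 100 uM top in 0.5% DMSO, duplicate. SLC10A1 mRNA by qRT-PCR normalised to ACTB, GAPDH, POLR2A; bidirectional fit versus DMSO.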

Read-out in experiment [19]: matrix metalloproteinase-1 (MMP1), MMP1 (gene 4312)
Kind of experiment: LTEA_HepaRG_MMP1: Life Technologies and Expression Analysis (LTEA) Assay for matrix metalloproteinase-1 (MMP1) using HepaRG (AID 2283658; active = hit-call score of the fitted dose curve at least 0.9, where 1 is the maximum; inactive = score below 0.9). The settings on record: mRNA level, 48 h; actives raise or lower the signal. In outline: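 MMP1 transcript read by TaqMan qRT-PCR (Fluidigm array) after 48 h chemical exposure of HepaRG cells in serum-free induction medium. Eight-point half-log series, top 100 uM, 0.5% DMSO vehicle. Bidirectional curve fit against DMSO baseline.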

Read-out in experiment [20]: kallikrein-3 (KLK3), KLK3 (gene 354)
Kind of experiment: LTEA_HepaRG_KLK3: Life Technologies and Expression Analysis (LTEA) Assay for kallikrein-3 (KLK3) using HepaRG (AID 2283652; active = hit-call score of the fitted dose curve at least 0.9, where 1 is the maximum; inactive = score below 0.9). The note with it: mRNA level, 48 h; actives raise or lower the signal. In outline: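 Differentiated human HepaRG cells in serum-free induction medium exposed 48 h in duplicate, eight-point half-log series from 100 uM in 0.5% DMSO. KLK3 mRNA by qRT-PCR, normalised to ACTB, GAPDH, POLR2A; bidirectional fit versus DMSO.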

Results filed as inconclusive are left out. The source made the active and inactive calls. The calls were made as follows, unless noted: active = hit-call score of the fitted dose curve at least 0.9, where 1 is the maximum; inconclusive = response in the unintended direction; inactive = score below 0.9.

Our source for the outcome and AC50 values is PubChem BioAssay (EPA / NIEHS).

In the case of `Cc1ccc(N)cc1O`, the result in experiment [1], in [2], in experiment [3], in [4], in experiment [5] and in experiment [6] was inactive. The call in experiment [7], in experiment [8], in [9], in experiment [10], in experiment [11] and in experiment [12] was inactive. Besides, the molecule was called inactive in experiment [13].
As a reminder, the AC50 is the concentration giving half of the maximal activity seen. Consider `CN(C)c1ccc(Cc2ccc(N(C)C)cc2)cc1`, for which the molecule was called inactive in [14], in experiment [1], in experiment [2], in [15], in experiment [5] and in experiment [6]. Further, the outcome in experiment [7], in [8], in experiment [9], in experiment [10], in experiment [11] and in [16] was inactive. The half-maximal activity concentration (AC50) in experiment [13] is 22.3 µM (active).
For the molecule `O=C(O)c1cccc(Oc2ccccc2)c1`, the molecule was classed as inactive in experiment [1], in experiment [2], in experiment [4], in experiment [5], in experiment [7] and in experiment [8]. In addition, the molecule was classed as inactive in experiment [9], in experiment [10], in experiment [17], in [11], in experiment [18] and in [19].
As to `CC(=O)c1ccc2c(c1)[C@H](NC(=O)c1ccc(F)cc1)[C@@H](O)C(C)(C)O2`, the result in [14], in experiment [2], in [3], in [4], in experiment [15] and in [5] was inactive. Moreover, the outcome in [6], in [7], in [8], in [9], in experiment [10] and in experiment [11] was inactive.
With `Cc1c(-c2cccnc2)c2ccccc2n1CCCCC(=O)O`, the molecule was classed as inactive in experiment [14], in experiment [1], in experiment [3], in experiment [4], in [15] and in [5]. Also, the call in experiment [6], in [8], in experiment [9], in experiment [10] and in [11] was inactive.
Turning to `CCOCCOCCOCCO`, the result in experiment [1], in experiment [2], in experiment [4], in experiment [5], in experiment [6] and in [8] was inactive. The call in experiment [9], in experiment [11] and in experiment [12] was inactive.
As to `CCCCCCc1ccc(O)cc1O`, the molecule was classed as inactive in experiment [1], in experiment [2], in experiment [4], in experiment [5], in experiment [7] and in experiment [9]. Further, the molecule was called inactive in experiment [10], in [11], in [16] and in experiment [12]. The AC50 in experiment [13] was 21.3 µM (active).
For `O=C1CCCCCN1`, the call in experiment [2], in [3], in [4], in experiment [15], in experiment [5] and in experiment [6] was inactive. Besides, the call in experiment [8], in [9], in experiment [10], in experiment [11] and in experiment [12] was inactive.
Turning to `O=C1CCC(N2C(=O)c3ccccc3C2=O)C(=O)N1` (configuration not stated), the result in experiment [14], in [2], in [4], in experiment [7], in experiment [8] and in experiment [9] was inactive. The molecule was called inactive in experiment [10], in [11] and in [12].
In the case of `On1ccccc1=S`, the concentration at half-maximal activity (AC50) in experiment [14] was 0.0354 µM (active); in [2], 0.206 µM (active); in experiment [11], 0.0615 µM (active); in [12] it was 0.561 µM (active). Also, the call in [4], in experiment [5], in experiment [6], in [7], in [8] and in [9] was inactive. In addition, the molecule was classed as inactive in [10], in [16] and in experiment [13].
As for `CC(C)c1cccc(C(C)C)c1N1C(=O)c2ccc(O)cc2C1=O`, the outcome in experiment [14], in experiment [2], in experiment [3], in experiment [4], in experiment [5] and in [7] was inactive. The result in [8], in experiment [10], in [20], in experiment [17], in experiment [11] and in [19] was inactive. Moreover, in experiment [18], the AC50 is 78.7 µM (active).
